Assay results taken from PubChem BioAssay AID1347072 (National Center for Advancing Translational Sciences (NCATS), 2019).
Fewer than 10 of roughly 44,000 compounds were called active. Another 2% or so got no clear call; they are omitted. Calls follow the shape of the dose curve; as a rule, active = well fitted curve in the direction sought with a large enough effect; inconclusive = small, poorly fitted or top-dose-only effect, or another doubt; inactive = no such curve, though single readings can be large or run the other way. These entries were drawn from the full list.

molecular target: Galactokinase (Homo sapiens) (UniProt P51570); assay: qHTS Assay for Inhibitors of Human Galactokinase (GALK): NCGC Sytravon Library Screen; details: recombinant GALK, Kinase-Glo ATP luminescence, 1 h; series mostly up to 57.5 µM; activity, negative = inhibition: at the top concentration
Sequence (P51570 whole entry, looked up): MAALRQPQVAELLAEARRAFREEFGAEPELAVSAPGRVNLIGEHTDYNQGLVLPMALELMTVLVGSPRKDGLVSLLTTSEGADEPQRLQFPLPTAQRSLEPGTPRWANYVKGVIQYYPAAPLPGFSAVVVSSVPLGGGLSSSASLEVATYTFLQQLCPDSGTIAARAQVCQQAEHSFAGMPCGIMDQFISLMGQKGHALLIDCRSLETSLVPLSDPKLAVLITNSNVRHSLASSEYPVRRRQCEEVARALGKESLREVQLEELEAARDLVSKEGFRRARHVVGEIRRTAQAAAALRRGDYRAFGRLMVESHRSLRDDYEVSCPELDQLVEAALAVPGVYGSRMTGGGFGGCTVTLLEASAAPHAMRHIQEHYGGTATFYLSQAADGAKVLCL
Excerpt: Inherited deficiency of galactose-1-phosphate uridyltransferase (GALT) can result in a potentially lethal disorder called Classic Galactosemia (OMIM 230400). Several lines of evidence indicate that an elevated level of galactose-1-phosphate (gal-1-p), the product of galactokinase (GALK), is a major, if not sole, pathogenic mechanism in patients with classic galactosemia. Therefore, finding inhibitors of GALK is a potential novel therapy for this inherent metabolic disease and is the long term goal of this project. This screen is run against the NCGC Sytravon compound library collection. GALK (provided by Kent Lai) was assayed using ATP and D-(+)-Galactose (Sigma-Aldrich cat# G0750) as substrates. Promega Kinase-Glo Plus technology was used to detect kinase activity. Reactions with and without GALK were used as negative and positive controls together with Protein Tyrosine Phosphatase CD45 inhibitor (EMD Bioscience cat# 540215) which is shown to inhibit GALK activity. Decrease in activity corresponds to inhibition of the enzyme is the desired outcome for this assay. NIH Molecular Libraries Probe Production Network [MLPCN] NIH Chemical Genomics Center [NCGC] Grant: R03 MH085689-01 PI Name: Kent Lai Ph.D., University of Utah
NCGC Assay Protocol Summary: Three uL/well of ATP-buffer solution (35 uM ATP, 20mM HEPES pH8.0, 5 mM MgCl2, 60 mM NaCl, 1 mM DTT, 0.01% BSA final concentration) was dispensed into 1536-well, assay plates (Greiner, solid white medium-binding plates) with Aurora Discovery BioRAPTR Flying Reagent Dispenser (FRD; Beckton-Dickenson). Compound solution (23 nL) was transferred to the assay plate using the Kalypsys 1536-pin tool. One uL/well GALK-galactose solution (5 nM GALK, 100 uM galactose, 20 mM HEPES pH8.0, 5 mM MgCl2, 60 mM NaCl, 1 mM DTT, 0.01% BSA final concentration) was then added using the FRD yielding a total kinase reaction volume of 4 uL/ well. After 1 hour of room temperature incubation, 4 uL Kinase-Glo Plus reagent was added for a final assay volume of 8 uL/ well. Luminescence was detected with the ViewLux plate reader (Perkin Elmer, Waltham, MA) after 10 min incubation using a 1 sec exposure time and 2x binning.

activity, negative = inhibition, inactive:
CCOc1ccc(CNC(=O)C2CCN(c3nnc(-n4cccc4CNc4ccc(C)cc4)s3)CC2)cc1OC 5.96%
CCN1C(=O)c2ccccc2Sc2ccc(NC(=O)Cc3ccc(OC)cc3)cc21 -0.32%
Cc1ccc(C)c(S(=O)(=O)c2nnn3c2nc(N2CCOCC2)c2sccc23)c1 4.67%
Cc1ccc(NC(=O)C2CCN(S(=O)(=O)c3cc(-c4noc(C)n4)ccc3C)CC2)c(C)c1 -1.9%
CCCC(=O)Nc1ccc2oc(-c3ccc(O)c(Br)c3)nc2c1 -1.85%
O=S(=O)(c1ccc(C2CCCCC2)cc1)N1CCN(c2ccc(Cl)c(Cl)c2)CC1 6.36%
COc1ccc(-c2nn(CC(=O)NC3CCCC3)c3c2cnc2ccc(F)cc23)cc1 2.49%
Cc1ccc2oc(=O)c3cnn(CC(=O)NCc4ccccc4Cl)c3c2c1 -10.1%
Cc1ccc(CN(C(=O)COc2ccc(Cl)cc2C)C2CCS(=O)(=O)C2)o1 (centres undefined) -0.903%
CCN(CCCNC(=O)c1cc(Nc2ccc(OC)cc2)nc2ccccc12)c1cccc(C)c1 -1.53%
Cc1c(C)n(Cc2ccc(Cl)cc2)c2ccc(C(=O)N3CCN(c4ccccc4F)CC3)cc12 0.706%
Cc1ccc(OCCSc2nc3ccc(NC(=O)COc4ccc(C)cc4)cc3s2)cc1 0.194%
CCSc1nnc(NC(=O)c2cc(=O)c3cc(C)c(C)cc3o2)s1 -0.836%
O=C(CS(=O)(=O)c1cccc2nsnc12)N1CCN(c2cccc(Cl)c2)CC1 -5.52%
Cc1nc2ccn(Cc3cccnc3)c(=O)c2cc1C(=O)N1CCN(c2ccccc2F)CC1 -1.96%
O=C(CSc1nc2nccnc2c(=O)n1CCc1c[nH]c2ccccc12)Nc1ccccc1F 3.23%
CCn1cc(C(=O)OCC(=O)Nc2cc(C)cc(C)c2)c(=O)c2ccc(C)nc21 -3.36%
CCN1CCN(Cc2c(O)ccc3oc(C)c(C(=O)Nc4ccc(C)cc4C)c23)CC1 4.89%
CC1CCCN(c2csc3ccc(F)cc3c2=O)C1 (centres undefined) -1.87%
Cc1ccccc1CNC(=O)c1cccc(NC(=O)c2nsc3ccccc23)c1 2.23%
CN(Cc1ccco1)S(=O)(=O)c1nnc(NC(=O)c2ccccc2)s1 0.829%
Cc1ccc(F)cc1S(=O)(=O)N1CCC(c2nc3ccccc3s2)CC1 -6.17%
CCn1c2ccccc2c2cc(CN3CCN(Cc4cccc(Cl)c4)CC3)ccc21 -18.5%
CN(Cc1ccccc1)S(=O)(=O)c1ccc(F)c(C(=O)Nc2cccc(Cl)c2Cl)c1 -0.737%
O=C(Nc1cccc2cccnc12)c1cccc2c(Br)cccc12 0.56%
CCOc1ccc(NC(=O)c2cc3c(=O)n(Cc4cccs4)ccc3nc2C)cc1 -0.316%
CCOc1ccccc1NC(=O)CN1CCCN(Cc2cccc(Cl)c2)S1(=O)=O 0.419%
CCOCCCNC(=O)c1c(NC(=O)Cc2coc3ccc(C)cc23)sc2c1CCC2 0.78%
CCc1nn(CCCC(=O)NCc2ccc(C)cc2)c(=O)c2cc3occc3n12 -3.24%
CCOc1ccc(N(Cc2ccccc2)C(=O)c2nc(S(C)(=O)=O)ncc2Cl)cc1 9.16%
CCCN(CCC)C(=O)Cn1c(=O)n(-c2ccc(Cl)cc2)c(=O)c2c3c(sc21)CCCCC3 5.05%
Cc1ccc(Cl)cc1NC(=O)CSc1nccn1C -7.44%
CCN(CC)S(=O)(=O)c1ccc2c(c1)c(=O)c(C(=O)N1CCN(c3cccc(Cl)c3)CC1)cn2C 9.01%
COc1ccc(CCNC(=O)CCCCn2c(=O)c3ccccc3n(Cc3ccccc3)c2=O)cc1OC -5.81%
O=C(NCCc1ccc(Cl)cc1)c1ccc2nc(CCc3ccccc3)oc2c1 -1.58%
Cc1oc2ncn(CC(C)C)c(=O)c2c1C(=O)N1CCN(c2ccccc2F)CC1 1.39%
CCCNC(=O)c1ccc(Cn2c(SCC(N)=O)nc3ccccc3c2=O)cc1 0.439%
CCOC(=O)c1cc(NC(=O)c2ccc(F)cc2)c(=O)n2c1oc1ccccc12 0.179%
COc1ccc(-n2c(=O)c3c(c4cc(OC)ccc4n3C)n(Cc3cccc(C)c3)c2=O)cc1 0.514%
Cc1cccc(N2CCN(c3c(CN4CCCC4)c(=O)oc4ccccc34)CC2)c1C 1.96%
O=C(Nc1nnc(S(=O)(=O)N2CCCc3ccccc32)s1)c1cccc(F)c1 2.61%
CC(C)c1ccc(NC(=O)CN(C)S(=O)(=O)c2ccc3c(c2)c(=O)n(C)c(=O)n3C)cc1 10.7%
Cc1ccccc1CN1CCC(CNC(=O)c2c(C)oc3ncnc(N4CCCCC4)c23)CC1 0.952%
CCOc1ccc(CNC(=O)C2CCCN(S(=O)(=O)N(CC)c3ccc(OCC)cc3)C2)cc1 (centres undefined) 1.86%
COC(=O)c1ccccc1NC(=O)C(Cc1ccccc1)N1Cc2ccccc2C1=O (centres undefined) -3.55%
O=C(NCCc1csc(-c2ccc(C(F)(F)F)cc2)n1)C(=O)Nc1ccc(F)c(Cl)c1 1.81%
Cc1oc2ccc(O)c(CN3CCC(C)CC3)c2c1C(=O)Nc1ccccc1 2.63%
O=C(CC(c1cccs1)N1Cc2ccccc2C1=O)Nc1ccc(F)c(F)c1 (centres undefined) -2.34%
COc1ccccc1NC(=O)Cn1cnc2ccc(S(=O)(=O)N3CCC(C)CC3)cc2c1=O -0.99%
CCc1cccc(-n2nnc(-c3nsc(NC(=O)c4ccc(C)cc4)n3)c2C)c1 4.26%
Cc1cccc(-n2ccnc2SCC(=O)Nc2cc(C(F)(F)F)ccc2Cl)c1 -0.723%
COc1ccc(-c2nc3scc(CCNS(=O)(=O)c4cc(F)ccc4OC)n3n2)cc1OC -4.76%
C=Cc1ccc(Cn2c(C(=O)O)c(CNC3CCCC3)c3ccc(C)cc32)cc1 2.49%
CCS(=O)(=O)N1CCC(n2c(C)nc3cccnc32)CC1 -3.09%
Cc1ccc(C(=O)CSc2nc(-c3ccccc3)nc3c2CCCC3)c(C)c1 0.195%
Cc1ccc(C(=O)NCCSc2c(C)[nH]c3ccccc23)cc1C 5.45%
COc1ccc(CCNC(=O)c2c3c(nc4ccccc24)C(=O)N(C2CCCCC2)C3)cc1OC -0.522%
Cc1ccc(CNC(=O)c2ccc(CS(=O)Cc3cccc(Cl)c3)o2)cc1 (centres undefined) 4.65%
CC1Cc2cc(S(=O)(=O)CCC(=O)Nc3ccc(F)c(Cl)c3)ccc2N1C(=O)C1CC1 (centres undefined) 0.973%
CCCN1CCN(CCCNC(=O)c2cnn(-c3ccc(C)cc3)c2-n2cccc2)CC1 -0.365%
Cn1c(=O)c2c(SCC(=O)NCC3CCCO3)nc(-c3ccccc3F)nc2n(C)c1=O (centres undefined) -0.321%
COC(=O)c1cnc(N2CCN(c3ccccc3OC)CC2)c2ccccc12 0.685%
CN1c2ccc(Cl)cc2-c2nc(SCC(=O)Nc3cc(F)ccc3F)ncc2S1(=O)=O -2.3%
COc1ccc(Nc2cc(C(=O)NCCCN(C)c3ccccc3)c3ccccc3n2)c(OC)c1 3.84%
COc1cccc(CNC(=O)C(=O)NCC(c2cccs2)S(=O)(=O)c2ccccc2)c1 (centres undefined) 3.24%
Cc1cccc(-n2ncc(C(=O)N3CCN(c4ccc(Cl)cc4)CC3)c2C2CCN(C(=O)OC(C)(C)C)CC2)c1 4.36%
COc1ccc(NC(=O)CCNS(=O)(=O)c2ccc3c(c2)CCCC(=O)N3)cc1Cl -1.34%
Cc1cccc(N(C)C(=O)c2cc(S(=O)(=O)N3CCCCC3)c[nH]2)c1 0.584%
CCOC(=O)c1c(SCC(=O)Nc2cccc(C)c2C)nc(=O)[nH]c1C -0.958%
CCc1ccc(NC(=O)C2CCCN2S(=O)(=O)c2ccc3nc(-c4ccccc4)[nH]c3c2)cc1 (centres undefined) 3.02%
COC(=O)c1scc(-c2ccccc2)c1S(=O)(=O)Nc1ccccc1 -4.52%
CC1CCN(S(=O)(=O)c2ccc3c(c2)N(CC(=O)NCc2ccccc2Cl)C(=O)CO3)CC1 5.21%
COc1ccc(N2CCN(C3=NS(=O)(=O)C(c4cccc(Br)c4)=C3C)CC2)cc1 -8.33%
CCOc1ccc(CNC(=O)CCc2c(C)nn(-c3ccc(N4CCCCC4)nn3)c2C)cc1 1.04%
COc1ccc(OC)c(-c2nc(C(N)=O)c3c(n2)n(-c2ccc4c(c2)OCO4)c(=O)n3C)c1 -0.207%
O=C(NCc1ccc(F)cc1)c1ccc2nc(N3CCCCC3)sc2c1 1.1%
COc1cc(OC)c(C2C=C(C(=O)O)Nc3ncnn32)cc1OC (centres undefined) 1.86%
CCOc1cc(/C=C(\C#N)C(=O)Nc2ccccc2C)ccc1OCc1cc(=O)n2nc(CC)sc2n1 5.9%
O=C(Nc1ccc2nc(SCCOc3ccccc3Cl)sc2c1)c1ccco1 -12.7%
Cc1ccc(-c2nnc(SCC(=O)NCc3ccccc3)nc2-c2ccc(C)cc2)cc1 -0.152%
COc1cc(NC(=O)Cn2c(=O)n(Cc3ccco3)c(=O)c3oc4ccccc4c32)cc(OC)c1 4.91%
Cc1ccccc1CN1CCC(CNC(=O)c2cc3ccc4cccnc4c3[nH]2)CC1 1.34%
Cc1cc(C)c2oc(C(=O)Nc3ccc(S(=O)(=O)N(C)c4ccccc4)cc3)cc(=O)c2c1 8.51%
Cc1ccc(-c2nc(CS(=O)(=O)CC(=O)NCc3ccccc3Cl)c(C)o2)cc1 8.44%
CC(=O)c1ccc(NC(c2ccc(F)cc2)c2nnc(-c3ccccc3)o2)cc1 (centres undefined) 3.14%
CCOc1ccc(CNC(=O)CCC(=O)N2CCSc3ccccc32)cc1 0.849%
COCCNC(=O)c1ccc2c(c1)N(Cc1cccc(Cl)c1)C(=O)c1ccccc1S2(=O)=O 3.54%
COc1cc(NS(=O)(=O)c2ccc3c(c2)OCC(C(=O)N2CCCC2)O3)cc(OC)c1 (centres undefined) 4.24%
CCN(CC)C(=O)CSc1nc2cc3c(cc2c(=O)n1CCCC(=O)NCc1ccc2c(c1)OCO2)OCO3 -0.0389%
Cc1oc2c(c1C(=O)Nc1ccc(F)c(F)c1)C1=NCCN1C=N2 3.77%
O=C(NCC(c1cccnc1)N1CCc2ccccc21)c1cccc(C(F)(F)F)c1 (centres undefined) 0.389%
O=C(CN1c2ccccc2S(=O)(=O)c2ccccc21)Nc1cccc(C(F)(F)F)c1 -0.526%
COc1ccc(NC(=O)CSC2=Nc3ccccc3C3=NC(CC(=O)NCc4ccccc4OC)C(=O)N23)cc1Cl (centres undefined) -6%
CCN(CC)CCNC(=O)c1cc2c(=O)oc3ccc(C)cc3c2s1 9.39%
CCOC(=O)c1cc(-c2ccccc2)n(CCC(=O)Nc2ccccc2CC)c1C 2.18%
COC(=O)c1sc2ncccc2c1-n1c(C)ccc1C 4.85%
Cc1ccc2nc(/C(C#N)=C/c3ccccc3F)[nH]c2c1 -0.875%
COCCCNC(=O)C1CCC(CNS(=O)(=O)c2ccc(OC)cc2)CC1 (centres undefined) 2.75%
CCOC(=O)c1c(C)oc2nc(C)nc(N3CCN(c4ccc(OC)cc4)CC3)c12 -1.37%
NS(=O)(=O)c1ccc(CCNC(=O)CCCCCn2c(=O)[nH]c3ccccc3c2=O)cc1 0.328%
COc1ccc(S(=O)(=O)Nc2cc3c(C(=O)OC(C)C)c(C)oc3c3ccccc23)cc1 -0.0371%
COc1ccc(C(=O)CSc2c(C(C)C)cnc3c2c(=O)n(C)c(=O)n3C)cc1 1.18%
NS(=O)(=O)c1ccc2nc(NC(=O)COc3ccccc3)sc2c1 -0.423%
Cc1ccccc1C(=O)N(Cc1ccc(N(C)C)cc1)CC1CCCO1 (centres undefined) 0.0459%
